Experimental data: article PMC5540273 (PLoS ONE, 2017)

Assays:
Settings in all cases: concentration: 1 μM, replicates: in singlicate; n = 1
[1] = test system: LTK
[2] = test system: LYN
[3] = test system: T1, LZK
T1 construct: gene MAP3K13

[4] = test system: MAK
[5] = test system: MAP3K15
[6] = test system: MAP3K1
[7] = test system: MAP3K2
[8] = test system: MAP3K3
[9] = test system: MAP3K4
[10] = test system: MAP4K2
[11] = test system: MAP4K3
[12] = test system: MAP4K4
[13] = test system: MAP4K5
[14] = test system: MAPKAPK2
[15] = test system: MAPKAPK5
[16] = test system: MARK1
[17] = test system: MARK2
[18] = test system: MARK3
[19] = test system: MARK4
[20] = test system: MAST1
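Note: KINOMEscan kinase panel screen.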

Structure (SMILES)	%Inh [1] [%]	%Inh [2] [%]	%Inh [3] [%]	%Inh [4] [%]	%Inh [5] [%]	%Inh [6] [%]	%Inh [7] [%]	%Inh [8] [%]	%Inh [9] [%]	%Inh [10] [%]	%Inh [11] [%]	%Inh [12] [%]	%Inh [13] [%]	%Inh [14] [%]	%Inh [15] [%]	%Inh [16] [%]	%Inh [17] [%]	%Inh [18] [%]	%Inh [19] [%]	%Inh [20] [%]
Cc1cccc(Cn2ccn3c(=O)cc(N4CCOCC4)nc23)c1 [GSK2297542]	0	0	0	32	0	8	8	0	0	0	0	4	0	14	0	7	11	0	10	0
Cc1c2ccc(N(C)c3ccnc(Nc4cccc(S(N)(=O)=O)c4)n3)cc2nn1Cc1ccccc1.Cl.Cl [GW787226]	45	84	0	0	0	0	31	0	22	0	70	33	87	0	0	18	0	49	36	0
c1ccc(-c2n[nH]cc2-c2ccnc3ccccc23)nc1 [GW271431]	13	0	0	17	0	16	11	0	4	0	16	23	3	9	0	0	0	0	6	0
N#Cc1ccc(-c2cc(-c3c[nH]nc3-c3ccccn3)ccn2)cc1 [GW693028]	0	0	0	21	0	6	0	0	24	0	0	46	0	4	0	0	0	0	0	26
O=C(NCCNc1ccnc(Nc2ccc(F)cc2)n1)Nc1ccccc1F [GSK1379880]	0	0	0	0	14	0	0	0	29	0	0	0	0	12	0	0	0	0	0	0
COCCNC(=O)c1ccc(-c2cc(C(=O)NC3CC3)cc(F)c2C)cc1 [GW868318]	15	14	5	36	24	35	33	28	30	20	14	3	6	8	5	27	0	25	9	68
CSc1ccc(-c2cc3ncnc(SCC(=O)O)c3s2)cc1	17	0	0	29	0	0	0	0	10	0	0	0	0	1	0	0	18	6	0	15
Fc1ccc(-c2nn3c(OCC(F)(F)F)cccc3c2-c2ccncc2)cc1 [GW514784]	0	0	37	31	0	0	0	0	0	0	0	0	0	0	0	0	0	0	0	48
Cc1nnc(-c2ccc3ncc(-c4ccc(S(C)=O)cc4)n3c2)o1 (centres unmarked)	0	18	11	0	19	4	8	5	0	0	0	0	0	22	5	0	20	0	0	34
COc1cc2ncn(-c3cc(OCc4sccc4Cl)c(C(N)=O)s3)c2cc1OC [GSK448459]	0	0	0	7	0	88	10	0	0	20	50	0	99.1	0	0	0	0	0	0	0
COc1ccc(Nc2nccc(N3CCC(NC(=O)Nc4cc(C)ccc4C)C3)n2)cc1 (centres unmarked) [GSK1379741]	7	73	0	28	0	11	5	0	23	0	0	0	0	14	0	0	0	0	0	9
CN1c2ccc(NCc3ccc(F)cc3)cc2-c2c(cnn2C)S1(=O)=O	0	0	0	0	0	0	0	5	11	0	1	0	12	0	0	0	0	0	13	11
NS(=O)(=O)c1cccc(-c2ccc3nccc(-c4cccc(S(N)(=O)=O)c4)c3c2)c1 [GW867253]	0	0	1	0	0	8	15	0	12	9	0	0	0	0	0	7	0	0	25	47
CNc1ncnc2[nH]ncc12 [SKF-18355]	0	0	27	2	0	2	14	0	0	0	0	0	0	0	0	23	14	35	59	70
O=C1NC(=O)C(N2CCc3ccccc32)=C1c1cccc(Cl)c1 [SB-408010]	5	7	12	37	1	26	0	22	9	0	20	0	0	3	0	4	0	0	0	0
COc1cc(Nc2nccc(N3CCC(NC(=O)c4cccc(NC(C)=O)c4)C3)n2)cc(OC)c1OC (centres unmarked) [GSK1379754]	20	1	0	18	0	0	10	0	14	0	2	23	10	0	0	0	0	0	15	0
